This is a sample that favours compounds with a hit; in the whole collection about 11% have one here.
IMPase cell inh = IMPase inhibition in cells; P97697; CHO-M1 cells, IP1 accumulation, HTRF TR-FRET ratio; inhibition (IP1 accumulation), % at 46.1 µM; 120,000 tested, under 10 active; active = well fitted curve in the direction sought with a large enough effect in the signal ratio, not every such curve was filed as active; inconclusive = small, poorly fitted or top-dose-only effect, or a change in a side signal; inactive = no such curve, though single readings can be large or run the other way; the % refers to the signal ratio;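 also: cells stimulated with carbachol in lithium chloride buffer; plate controls were DMSO basal wells for no effect and reference inhibitor wells for full effect; higher means more IMPase inhibition seen as more IP1 and lower FRET ratio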
Target sequence (P97697 whole entry, looked up): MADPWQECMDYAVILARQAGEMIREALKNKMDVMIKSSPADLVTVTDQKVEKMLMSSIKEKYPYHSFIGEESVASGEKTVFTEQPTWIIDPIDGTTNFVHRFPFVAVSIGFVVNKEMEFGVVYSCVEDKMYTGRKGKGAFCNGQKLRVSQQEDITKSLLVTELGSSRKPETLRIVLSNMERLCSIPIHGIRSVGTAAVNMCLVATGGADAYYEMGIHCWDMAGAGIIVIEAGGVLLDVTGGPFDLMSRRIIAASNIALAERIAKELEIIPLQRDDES
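Measured: the HTRF emission ratio (665/620 nm) plus the 620 nm donor channel, each fitted to the Hill equation to give AC50. Cells were CHO-M1 given compounds up to 46 uM and a 30 min carbachol stimulation at 37C.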
IMPase Li cell = cell-permeable IMPase inhibitors with lithium potentiation. CHO-M1 cells, IP1 TR-FRET (IP-One), carbachol + lithium. Potency, µM (top dose mostly 59.4 µM), for the others: top-dose activity, negative = IMPase inhibition, actives largely listed as inhibitors. 210,000 tested, 0.35% active; active = well fitted inhibition curve with a large enough effect; inconclusive = small, poorly fitted or top-dose-only effect; inactive = no such curve, though single readings can be large or run the other way;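 also: IP1 builds up when IMPase is blocked and the TR-FRET signal falls; potency is read from the fitted curve at half-maximal effect; plate controls were basal vehicle for no effect and high inhibitor control for full effect; nearly all actives have a fitted effect of over 50% in size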
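Steps: plate 2000 CHO-M1 cells per well and culture 16–30 h; add compound and lithium; incubate 30 min, 37C; add d2-IP1 tracer and Eu cryptate anti-IP1 antibody in lysis buffer; read after 10 min at room temperature.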
HPGD inh = blocks human HPGD enzyme activity; P15428; purified HPGD, NADH fluorescence kinetic, PGE2 substrate; AID 894; Potency, µM, inactives show at the highest dose activity change, negative = inhibition, usual class: inhibitors; 150,000 tested, 4.3% active; also: potency is read from the fitted curve at half-maximal effect
Target sequence (P15428 whole entry, looked up): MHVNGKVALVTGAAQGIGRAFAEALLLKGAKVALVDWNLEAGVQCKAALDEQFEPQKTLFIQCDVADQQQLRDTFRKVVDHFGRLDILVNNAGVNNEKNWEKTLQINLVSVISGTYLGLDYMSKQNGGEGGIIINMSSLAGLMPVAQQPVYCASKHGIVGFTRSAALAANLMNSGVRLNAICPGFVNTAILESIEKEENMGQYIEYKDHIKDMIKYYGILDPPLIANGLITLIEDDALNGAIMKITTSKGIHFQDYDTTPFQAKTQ
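NADH formation kinetics: reaction with 30 uM PGE2 and 1 mM NAD+ (final), 20 nM enzyme, Tris-HCl pH 8 with Tween 20, after 15 min compound preincubation at room temperature. Fluorescence change, last versus first of five reads.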
ALDH1A1 block = blocks purified human ALDH1A1 activity | Purified ALDH1A1, NADH fluorescence, propionaldehyde substrate | AID 1030 | 220,000 tested, 7.3% active | Potency, µM (series often up to 75.3 µM), for inactives: at the highest dose activity, negative = inhibition, actives largely listed as inhibitors | P00352;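 also: potency is read from the fitted curve at half-maximal effect; plate controls were no enzyme wells and a reference inhibitor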
PNC inhibitor = blocks assembly of the perinucleolar compartment; PC3M PTB-GFP, PNC prevalence imaging, 16 h; active compounds read low; activity change (PNC), negative = inhibition, % at 10 µM; 140,000 tested, 3.1% active; AID 2417;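 active = readout at or below -70, meaning at least 70% loss of cells showing the perinucleolar compartment, a nuclear body marking cancer cells; inconclusive = readout between -30 and a set limit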;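 also: plate controls were DMSO wells for no effect and camptothecin positive control wells for full effect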
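Compounds are pinned in duplicate onto adhered PC3M cells stably expressing GFP-tagged PTB and incubated 16 h at 37 C. Cells are then fixed, nuclei stained with Hoechst, and PNC-positive cells counted.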
Numbers without * were called inactive; [ ] = dose if it differs, or a comment. Unless noted, calls follow the shape of the dose curve; as a rule, active = well fitted inhibition curve with a large enough effect (not every such curve was filed as active); inconclusive = small, poorly fitted or top-dose-only effect, or another doubt; inactive = no such curve, though single readings can be large or run the other way. Unless noted, % is scaled to controls: 0 for no effect and ±100 for the full control effect.

`Cc1ccc(-n2c(C)cc(/C=N/Nc3ccc([N+](=O)[O-])cn3)c2C)cc1` gave IMPase cell inh 4.5, IMPase Li cell 6.5%[38.3 µM], HPGD inh -4.9%, ALDH1A1 block 10µM* and PNC inhibitor 14.4.
O=C(O)CN1C(=O)/C(=C/c2ccsc2)SC1=S was read as IMPase Li cell 6.0% and ALDH1A1 block -11.2%.
Screening COc1ccc(-c2nc3c(c4c2C[C@H](c2ccccc2)OC4)CN(S(=O)(=O)c2ccc(C#N)cc2)CC3)c(C)c1 returned IMPase Li cell 0.6%, HPGD inh 1.1% and ALDH1A1 block 0.501µM*.
For CNc1ccc(O)cc1 the results were IMPase Li cell 49.0%, HPGD inh 12.6µM* and ALDH1A1 block 2.24µM*.
For Cc1nnc2sc(-c3ccccn3)nn12 the results were IMPase cell inh 1.2, IMPase Li cell 20.1%[38.3 µM], HPGD inh -2.1%, ALDH1A1 block 7.9% and PNC inhibitor -21.7.
For O=C(OCc1cnc(Cl)s1)c1ccccc1Cl the results were IMPase cell inh 5.8, IMPase Li cell 7.6%[38.3 µM], HPGD inh -11.3%, ALDH1A1 block -3.3% and PNC inhibitor 44.0.
`CCCCC/C=C\C=C\[C@H](O)CCCCCCCC(=O)O` gave IMPase Li cell -5.5% and ALDH1A1 block 8.0%.
`CC1CCCCN1C(=O)c1ccc(COc2ccc([N+](=O)[O-])cc2)o1` (configuration not stated) gave IMPase Li cell 14.0%, HPGD inh 22.4µM*, ALDH1A1 block 14.1µM* and PNC inhibitor inconclusive.
Screening O=C1c2cccc3c(N4CCCCC4)ccc(c23)C(=O)N1c1ccccn1 returned IMPase cell inh 11.1, IMPase Li cell 8.9%[38.3 µM], HPGD inh -11.5%, ALDH1A1 block inconclusive and PNC inhibitor 97.0.
CCCC(=O)Nc1nnc(-c2ccco2)s1 was read as IMPase cell inh -13.7, IMPase Li cell 22.5%[38.3 µM], HPGD inh inconclusive, ALDH1A1 block inconclusive and PNC inhibitor inconclusive.
Screening O=C1NC(=S)S/C1=C1\Sc2ccccc2N1CCCS(=O)(=O)O returned IMPase cell inh inconclusive, IMPase Li cell 35.4%[38.3 µM], HPGD inh 25.1µM*, ALDH1A1 block 25.1µM* and PNC inhibitor -6.5.
Cc1nc2cnc(N3CCOCC3)nc2n(CCc2ccccc2)c1=O was read as IMPase Li cell -8.4% and ALDH1A1 block inconclusive.
Screening COCCn1c(SCC(=O)Nc2ccc(Cl)c(S(=O)(=O)N(C)C)c2)nc2ccccc21 returned IMPase cell inh 1.5, IMPase Li cell 33.0%[38.3 µM], HPGD inh -17.3%, ALDH1A1 block 31.6µM* and PNC inhibitor inconclusive.
Screening COc1ccc(C2/C=C\[C@H](O[Si](C)(C)C(C)(C)C)[C@H](C(C)C)CC(=O)N2Cc2ccccc2)cc1 (some centres not stated) returned IMPase Li cell -5.3%, HPGD inh -12.7% and ALDH1A1 block -2.6%.
For CCOC(=O)N1CCN(S(=O)(=O)c2ccc(OCC)c(C)c2)CC1 the results were IMPase cell inh 2.5, IMPase Li cell 19.7%, HPGD inh -9.5%, ALDH1A1 block 15.8µM* and PNC inhibitor 24.9.
Screening O=C(NCC1COc2ccccc2O1)C1CCN(S(=O)(=O)c2cccc3nsnc23)CC1 (configuration not stated) returned IMPase cell inh -6.3, IMPase Li cell -2.5%[38.3 µM], HPGD inh -8.3%, ALDH1A1 block -2.2% and PNC inhibitor -85.4*.
COC(=O)c1ccc(Sc2ccccc2NS(=O)(=O)c2ccc(C)cc2)nc1 was read as IMPase cell inh -2.7, IMPase Li cell -10.1%[38.3 µM], HPGD inh -0.3%, ALDH1A1 block 28.2µM* and PNC inhibitor 34.9.
CCn1c(COc2cccc3ccccc23)nnc1SCC(N)=O was read as IMPase cell inh 1.3, IMPase Li cell 16.7%[38.3 µM], HPGD inh -11.4%, ALDH1A1 block -1.6% and PNC inhibitor 46.9.
For CCN(CC)S(=O)(=O)c1ccc(NC2CCCc3ccccc32)nc1 (configuration not stated) the results were IMPase cell inh 8.7, IMPase Li cell 13.1%, HPGD inh -22.6%, ALDH1A1 block 2.9% and PNC inhibitor -100.0*.
Cc1cccc(N2CCN(C3=NC(=O)C(=C4CCCCC4)S3)CC2)c1 was read as IMPase cell inh 10.5, IMPase Li cell 16.5%[38.3 µM], HPGD inh -5.6%, ALDH1A1 block 6.31µM* and PNC inhibitor inconclusive.
`O=C(c1ccc(Cl)cc1)c1cc([N+](=O)[O-])ccc1N1CCOCC1` gave IMPase Li cell 20.0% and ALDH1A1 block inconclusive.
Screening O=C(c1ccco1)N1CCN(C(=O)c2ccccc2NS(=O)(=O)c2ccc(F)cc2)CC1 returned IMPase Li cell -1.9% and ALDH1A1 block 2.1%.
C=CCN1C(=O)/C(=C2/Sc3ccc(OC)cc3N2C)SC1=NCc1ccccc1 was read as IMPase Li cell 2µM* and ALDH1A1 block -1.9%.
For Clc1cccc(-c2cc3nc4c(c(N5CCN(c6cnccn6)CC5)n3n2)CCCC4)c1 the results were IMPase cell inh -2.9, IMPase Li cell 18.7%, HPGD inh inconclusive, ALDH1A1 block inconclusive and PNC inhibitor -100.0*.
Screening Cc1cc(C)n2c(Br)c(CSc3nc4ccccc4s3)nc2n1 returned IMPase Li cell 8.8%, HPGD inh -28.2%, ALDH1A1 block inconclusive and PNC inhibitor 12.1.
For Cc1nn(C)c(C)c1S(=O)(=O)NC1CCCc2ccccc21 (configuration not stated) the results were IMPase cell inh -13.0, IMPase Li cell -7.2%[38.3 µM], HPGD inh -7.8%, ALDH1A1 block 3.8% and PNC inhibitor -7.0.
For CC1CC(C)CN(CCOc2ccc(Br)cc2)C1 (configuration not stated) the results were IMPase Li cell 11.4%, HPGD inh -4.0%, ALDH1A1 block -5.1% and PNC inhibitor 58.0.
Screening COc1ccccc1OCCCCOc1ccccc1F returned IMPase cell inh 2.9, IMPase Li cell 8.1%[38.3 µM], HPGD inh -14.0%, ALDH1A1 block 5.0% and PNC inhibitor 102.0.
Cc1ccc(-n2c(C)cn(C(=O)c3ccccc3)c2=S)cc1 was read as IMPase cell inh inconclusive, IMPase Li cell 17.2%, HPGD inh -10.6%, ALDH1A1 block -1.0% and PNC inhibitor inconclusive.
Screening O=C(O)CSc1nc2c(cnn2-c2ccccc2)c(=O)n1-c1ccc(Br)cc1 returned IMPase Li cell -10.5%, HPGD inh 14.1µM*, ALDH1A1 block -5.7% and PNC inhibitor 54.0.
`CC(=O)Nc1sc2c(c1CN1CCN(c3ccccn3)CC1)CCCC2` gave IMPase cell inh 7.8, IMPase Li cell 8.8%[38.3 µM], HPGD inh -16.1%, ALDH1A1 block 22.4µM* and PNC inhibitor 30.2.
`O=C(Nc1cccc(-n2cnnn2)c1)c1ccco1` gave IMPase cell inh -1.1, IMPase Li cell -3.9%[38.3 µM], HPGD inh -23.8%, ALDH1A1 block 39.8µM* and PNC inhibitor 8.4.
`CCCCC(=O)Nc1cccc(-c2nn3c(C)nnc3s2)c1` gave IMPase cell inh 5.2, IMPase Li cell 9.0%[38.3 µM], HPGD inh 15.8µM*, ALDH1A1 block 2.3% and PNC inhibitor 44.3.
Screening Cc1nc(C)c(C(=O)NCc2ccccc2Cl)o1 returned IMPase cell inh -5.0, IMPase Li cell 1.7%[38.3 µM], HPGD inh 25.1µM*, ALDH1A1 block 22.4µM* and PNC inhibitor -14.4.
For O=C(COC(=O)c1ccc(F)c(S(=O)(=O)N2CCCCC2)c1)NCc1ccc(F)cc1 the results were IMPase Li cell 13.6% and ALDH1A1 block inconclusive.
